Reference: PubChem BioAssay AID2058 (Sanford-Burnham Center for Chemical Genomics, 2009)
The whole screen tested about 290,000 compounds, of which about 150 (0.052%) were called active. The sample holds actives, similar compounds and a random draw of the others, so the mix is not that of the screen. Measured potencies and affinities stand elsewhere. Values without a mark were called inactive.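 How the source made its calls: active means inhibition of at least 50% with at least 30 cells and total cytoplasm GFP at most 10,000,000; inconclusive means under 30 cells or total GFP of 10,000,000 plus; inactive means the rest.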

The compounds below were run against G-protein coupled receptor 35 (Homo sapiens) (UniProt Q9HC97) (assay: GPR35 antagonists blocking zaprinast-driven arrestin recruitment, primary screen, imaging, U2OS, beta-arrestin-GFP, zaprinast agonist (AID 2058)). Conditions: U2OS GPR35 beta-arrestin-GFP translocation imaging, zaprinast antagonism; at 10 µM; stronger effect = higher value.
G-protein coupled receptor 35 (Homo sapiens), sequence (Q9HC97 whole entry, looked up): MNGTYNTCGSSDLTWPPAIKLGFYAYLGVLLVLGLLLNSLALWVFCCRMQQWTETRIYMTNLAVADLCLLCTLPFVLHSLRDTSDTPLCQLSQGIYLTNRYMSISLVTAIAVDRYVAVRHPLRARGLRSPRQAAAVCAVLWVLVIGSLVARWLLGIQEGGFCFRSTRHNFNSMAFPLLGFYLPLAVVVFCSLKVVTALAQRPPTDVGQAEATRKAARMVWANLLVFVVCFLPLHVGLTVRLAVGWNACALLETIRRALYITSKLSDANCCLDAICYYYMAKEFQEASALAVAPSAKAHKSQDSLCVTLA
`Cc1ccc(NC(=O)COc2ccccc2C(=O)Nc2ccccc2)cc1Cl` showed an inhibition of -17.7%. Compound `COc1ccc2nc(C)cc(NCc3cccc(C(F)(F)F)c3)c2c1` has an inhibition of -5.8%. For `COc1ccc(C(=O)Nc2ccc(Cl)cc2C(=O)NCc2ccco2)cc1`, the inhibition was 14%. `Nc1nc2ccc([N+](=O)[O-])cc2[nH]1` gave an inhibition of 20.4%. With `O=c1cc(N=Nc2ccc(Cl)cc2)[nH]c(=O)[nH]1` the inhibition was 52.2% (active). Compound `O=C(Nc1ccnn1C1CCN(Cc2ccc(OC(F)F)cc2)CC1)C1CCCC1` has an inhibition of 9.2%. `Cn1cc(CN2CCC(n3nccc3NC(=O)c3ccccc3Cl)CC2)cn1` showed an inhibition of -15.2%. Compound `COc1ccccc1NC(=O)Cn1c(=O)n(C)c(=O)c2sc3c(c21)COC(C)(C)C3` has an inhibition of 5.9%. `CCCn1c(=O)[nH]c(=O)c2c1nc(-c1ccc(C(F)(F)F)cc1)n2CCOC` gave an inhibition of 2.1%. `O=C(CN1C(=O)S/C(=C/C=C/c2ccccc2)C1=O)Nc1ccc(C(=O)O)cc1` was tested, and the inhibition was -12.3%. Compound `O=C(Nc1nc2ccc3ccccc3c2s1)c1ccc(N2CCCCC2)c([N+](=O)[O-])c1` has an inhibition of 5.5%. For `CC(NC(=O)Cn1nc(C(=O)O)c2ccccc2c1=O)C12CC3CC(CC(C3)C1)C2` (stereo not given), the inhibition was 8%. For `Cc1c(NC(=S)N/N=C/c2ccc(N(C)C)cc2)c(=O)n(-c2ccccc2)n1C`, the inhibition was 5.5%. For `CCOC(=O)C1CCN(C(=O)CSc2ccccc2)CC1`, the inhibition was -1.8%. In the case of `N#Cc1ccccc1NC(=O)CNc1ccccc1N1CCCCC1`, the inhibition is reported as 19.6%. For `O=S(=O)(Nc1ccc(N=Nc2ccc(O)c3ccccc23)cc1)c1ccccc1`, the inhibition was 70.3% (active). Work on `Cc1cccc(NC(=O)C2CCN(S(=O)(=O)c3cccc4nonc34)CC2)c1` yielded an inhibition of -1.2%. For `N#Cc1c(C(F)(F)F)cc(=O)[nH]c1SCC(=O)O`, the inhibition was -12%. For `CCOc1ccc(/C=C2\SC(=S)NC2=O)cc1OC`, the inhibition was -8%. Compound `COc1ccc(N=C2S/C(=C\c3ccc(OC(C)C(=O)O)c(OC)c3)C(=O)N2CCc2c[nH]c3ccccc23)cc1` (stereo not given) has an inhibition of -11.1%. Compound `COc1ccc(/C=C2\CC/C(=C\c3ccc(OC)c(OC)c3)C2=O)cc1OC` has an inhibition of -1.3%. With `COc1cc(CN2CCCC(C)C2)ccc1OCc1ccccc1` (stereo not given) the inhibition was 9.5%. For `O=C(CCN1C(=O)/C(=C/c2ccc(Cl)cc2)SC1=S)Nc1cccc(C(=O)O)c1`, the inhibition was 1.5%. Work on `CC(=O)N1CC=C2C(C#N)=C(N)C(C#N)(C#N)C(CCc3ccccc3)C2C1` (stereo not given) yielded an inhibition of -5.1%. `Cn1cc(/C=C/C(=O)N2CCCC(C(=O)c3ccc(C(C)(C)C)cc3)C2)cn1` (stereo not given) was tested, and the inhibition was -6.4%. `CC(C)(C)c1ccc(/C=C2\CCn3c2nc2cc(C(=O)O)ccc2c3=O)cc1` was tested, and the inhibition was 17.9%. Compound `Cc1ccc(F)cc1NC(=O)CSc1nc(Nc2ccccc2)nc(N2CCOCC2)n1` has an inhibition of 17.7%. Compound `COC(=O)C1=C(C)N=C2SCCC(=O)N2C1c1cc(Br)ccc1OC` (stereo not given) has an inhibition of -10.8%. For `CN(C(=O)COC(=O)c1ccccc1NC(=O)c1ccco1)C1CCS(=O)(=O)C1` (stereo not given), the inhibition was 29.1%. `CC(=O)c1ccc(NC(=O)CCCN2C(=O)/C(=C/C(C)=C/c3ccccc3)SC2=S)cc1` showed an inhibition of 19.4%. `COc1ccc(/C=C2/S/C(=N/N=C3\CC4CCC3(C)C4(C)C)NC2=O)cc1` (stereo not given) was tested, and the inhibition was 1.4%. With `O=S(=O)(Nc1nc2ccccc2nc1-[n+]1ccccc1)c1ccc(Cl)cc1` the inhibition was -1.7%. `CCN(C(=O)C(C)OC(=O)C1C(C(=O)OC)=C(C)NC(C)=C1C(=O)OC)c1ccccc1` (stereo not given) showed an inhibition of -20.3%. `CC(=O)c1cccc(OCc2cc(C(=O)N3C[C@@H](C)O[C@@H](C)C3)no2)c1` showed an inhibition of 4.5%. `CCN(CC)c1ccc(/C=C2\SC(=O)N(C(C)C)C2=O)o1` was tested, and the inhibition was 102% (active). In the case of `Cc1cc(N2C(=O)C(O)=C(C(=O)c3ccc(C)o3)C2c2ccc([N+](=O)[O-])cc2)no1` (stereo not given), the inhibition is reported as 4.2%. Work on `O=C(/C=C/c1cccs1)c1cc(Cl)ccc1O` yielded an inhibition of -8.1%. `S=c1[nH]nc(COc2ccccc2)n1/N=C/c1c(Cl)cccc1Cl` was tested, and the inhibition was 0.3%. With `COc1cc(/C=C2\C(=N)N3N=C(S(C)(=O)=O)SC3=NC2=O)cc(OC)c1OCCOc1ccccc1C` the inhibition was 3.6%. Work on `CC(C)c1ccc(/C=C2\NC(=S)N(Cc3cccnc3)C2=O)cc1` yielded an inhibition of -2.8%. Compound `Nc1nonc1-n1nnc(C(=O)N/N=C/c2ccc(OCc3ccc(F)cc3)cc2)c1COc1ccccc1` has an inhibition of 5.9%. In the case of `N#CC1=C(N)C(C#N)(C#N)C(c2ccncc2)C2CN(C(=O)OCc3ccccc3)CC=C12` (stereo not given), the inhibition is reported as -3%. `COc1cc(-c2nc(Cc3c(F)cccc3Cl)no2)cc(OC)c1OC` showed an inhibition of 7.3%. Work on `COC(=O)C1CN(S(=O)(=O)c2cc(OC)ccc2OC)CCS1` (stereo not given) yielded an inhibition of -8.4%. In the case of `COc1cc([N+](=O)[O-])cc(/C=C2/SC(=S)N(Cc3ccccc3)C2=O)c1O`, the inhibition is reported as 2.7%. For `CCCCC1=CC2=CC(=O)C(C)(OC(=O)CC)C(=O)C2=CN1C(CO)CO` (stereo not given), the inhibition was -6.6%. For `O=C(NC1CCCC1)C(c1ccccn1)N(C(=O)c1csnn1)c1ccccc1` (stereo not given), the inhibition was 13.8%. Compound `COc1ccc(Cc2nnc(SCC(=O)NC3CCCCC3)n2C)cc1` has an inhibition of 9.8%. `O=c1cc(CSCc2ccc(Cl)cc2)[nH]c(=O)[nH]1` showed an inhibition of 2.3%. For `CN(C)c1ccc(/C=C/C(=O)c2ccccc2O)cc1`, the inhibition was 21.4%. `O=C(CCCN1C(=O)/C(=C\c2cccs2)SC1=S)Nc1ccc(C(=O)O)cc1` was tested, and the inhibition was 13.3%. With `CC(C)C(C)NC(=O)CN1C(=O)NC2(CCc3ccccc32)C1=O` (stereo not given) the inhibition was 9.4%. Compound `O=C(O)c1ccc(-c2sc(Nc3ccccc3)n[n+]2-c2ccc(F)cc2)cc1` has an inhibition of 0.5%. `COc1ccc2nc(N=NC3=C(O)CC(C)(C)CC3=O)sc2c1` gave an inhibition of 0.7%. `Fc1ccc(-[n+]2nc(Nc3ccccc3)sc2-c2ccc(OCc3ccccc3)cc2)cc1` showed an inhibition of 8.3%. `O=C(CCn1cccn1)Nc1ccc2c(c1)OCCO2` showed an inhibition of 18.7%. For `CSc1ccc(-c2sc(Nc3ccccc3)n[n+]2-c2ccc(F)cc2)cc1`, the inhibition was -7.7%. Compound `CC(=O)N1CC=C2C(C#N)=C(N)C(C#N)(C#N)[C@H](c3ccoc3)[C@H]2C1` has an inhibition of 2.7%. `COc1ccc(OCC(O)CNC(=O)Nc2ccccc2)cc1` (stereo not given) gave an inhibition of 1.5%. With `Cc1[nH]c2ccccc2c1/C=C/c1cc[n+](C)cc1` the inhibition was 71.2% (active). With `N#C/C(=C/c1ccc(N2CCCCCC2)o1)c1ccc(Cl)cc1` the inhibition was 87.6% (active). `CC(=O)n1cc(N(C(=O)CCl)c2ccc([N+](=O)[O-])cc2)c2ccccc21` was tested, and the inhibition was -2.4%. For `N=C1/C(=C\c2ccc(-c3cccc(Cl)c3)o2)C(=O)N=C2SC=C(c3ccccc3)N12`, the inhibition was -1.6%. Work on `Cc1nc(CC(=O)O)c(-c2ccccc2)s1` yielded an inhibition of -2.4%. In the case of `S=c1nc(-c2ccccc2)n(Cc2cccnc2)c2c1CCCC2`, the inhibition is reported as 14.8%. Work on `O=C(NCC1CCCO1)c1cc2cc(Cl)ccc2[nH]1` (stereo not given) yielded an inhibition of 2.4%. With `COCc1cc(/C=N\NC(=O)Cc2ccc(Cl)cc2)ccc1OC` the inhibition was 1.9%. `CCOC(=O)c1ccccc1NC(=O)Cn1cnc2c(oc3ccccc32)c1=O` was tested, and the inhibition was 8.3%. In the case of `COc1cc(C(=O)Nc2ccc(C(N)=O)cc2)c([N+](=O)[O-])cc1OC`, the inhibition is reported as 3%. For `O=C(CN1C(=O)S/C(=C\c2ccc(C(=O)O)cc2)C1=O)Nc1ccccc1`, the inhibition was -1.7%. `CN1CC=C2C(C#N)=C(N)C(C#N)(C#N)[C@H](c3cccc(Cl)c3)C2C1` (stereo not given in full) was tested, and the inhibition was 101% (active). For `O=[N+]([O-])c1c(Nc2cccc(O)c2)cc(Cl)c2nonc12`, the inhibition was 35%. Work on `CCC1C2CN(C(C)=O)CC=C2C(C#N)=C(N)C1(C#N)C#N` (stereo not given) yielded an inhibition of -14.1%. Work on `N#Cc1c(C(F)(F)F)cc(-c2cccs2)nc1SCc1cccnc1` yielded an inhibition of -12.1%. In the case of `CCN(CC)c1ccc(/C=C(/C#N)C(=O)NC(C)C)o1`, the inhibition is reported as 14.3%. `CC(C)(C)NC(=O)CN(C(=O)C(=O)Nc1ccc2c(c1)OCCO2)C1CCCC1` was tested, and the inhibition was 15.5%. In the case of `CC(C)COc1ccc(-c2nnc(-c3ccncc3)o2)cc1`, the inhibition is reported as 2.8%. In the case of `CCOc1cccc(/C=C(/C#N)c2nc3ccccc3[nH]2)c1OCC(=O)O`, the inhibition is reported as -3.5%. In the case of `O=S(=O)(Nc1ccc(O)c(NS(=O)(=O)c2ccccc2)c1)c1ccccc1`, the inhibition is reported as -5.8%. In the case of `COC(=O)c1ccc(/C=C(\C#N)C(=O)NC(C)c2ccccc2)cc1` (stereo not given), the inhibition is reported as -3.1%. `CCc1nnc(NC(=O)c2cc(S(=O)(=O)N3CCOCC3)ccc2N2CCCCC2)s1` was tested, and the inhibition was 4.8%. In the case of `CC(C)NC(=O)/C(C#N)=C\c1ccc(N(C)C)o1`, the inhibition is reported as 50% (active). In the case of `CCOC(=O)c1ccc(NC(=O)CCc2c(C)nc3ncnn3c2C)cc1`, the inhibition is reported as 10.9%. For `Cc1ccc(/C=C(\C#N)C(=O)NC(C)c2ccccc2)o1` (stereo not given), the inhibition was -5.7%. With `Cc1ccccc1Nc1nnc(SCC(=O)NCc2cccs2)s1` the inhibition was 0%. Work on `Cc1ccc2[nH]cc(/C=C/c3cc[n+](C)cc3)c2c1` yielded an inhibition of 29.2%. In the case of `CC(C)CC(NS(=O)(=O)OCC(Cl)(Cl)Cl)c1ccccc1` (stereo not given), the inhibition is reported as 6.5%. Compound `COc1ccc(C2SCCN2C(=S)Nc2ccc(F)cc2)cc1` (stereo not given) has an inhibition of -0.3%. With `CCCC(=O)N1CCN(c2nc3c(OC)ccc(Cl)c3s2)CC1` the inhibition was 12.2%. With `CC(=O)c1sc2nc(-c3cccs3)cc(C(F)(F)F)c2c1N` the inhibition was 19.7%.
